# Hits are enriched below; roughly 5.7% of the tested compounds scored in any of these assays.
# AHR activator: human AHR activation; AHR-responsive luciferase reporter cells, luminescence; activation, % at 5 µM; P35869; 2.5% of 320,000 active; in the data active = activation above about 47%
# ssDAF12 agonist: activators of S. stercoralis DAF-12 nuclear receptor; HEK293 ssDAF-12/GRIP1 lit1-tk-luc reporter, luminescence; % of 3 µM dafachronic acid response; activation, % at 6.8 µM; 1% of 370,000 active; AID 652126;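 active = activation above the mean over all tested compounds plus 3 SD, cut at about 0.9% in these data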
# DAX1 inh-1: inhibits human nuclear receptor DAX1 | P51843 | HEK293 Gal4-DAX1 luciferase reporter, luminescence | inhibition, % at 6.75 µM | 0.99% of 340,000 active | AID 504766;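 active = inhibition above the mean over all tested compounds plus 3 SD, cut at about 4.2% in these data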;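 also: inhibition shows as a rise in luminescence from relieved DAX1 repression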
# hcDAF-12 act: H. contortus DAF-12 activation, primary screen; activation, % at 6.8 µM; HEK293 hcDAF-12 lit1-tk-luc reporter, luminescence; 0% DMSO, 100% Δ7-dafachronic acid; 1.4% of 370,000 active; AID 652067;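 active = activation above the mean of all tested compounds plus 3 SD, cut at about 5.5% in these data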
# hgDAF12 agonist: agonists of H. glycines DAF-12 nuclear receptor; HEK293 GAL4-hgDAF12 UAS-luciferase reporter, agonist luminescence; normalized to butyrate control; activation, % at 6.8 µM; 1.8% of 370,000 active; AID 687014;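 active = activation above a cutoff set at the mean of all screened compounds plus 3 SD, cut at about 10% in these data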
# DAX1 inh-2: blocks DAX1 repression of SF-1 activated StAR promoter | HEK293T StAR-luciferase reporter, SF-1/DAX-1 repression relief | inhibition, % at 6.8 µM | 1.1% of 370,000 active;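 active = inhibition above the mean over all tested compounds plus 3 SD, cut at about 3.6% in these data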;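 also: higher inhibition means more luminescence from relief of DAX-1 repression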
# DAX1 conf: NR0B1 (human) inhibition, confirmation; shares compounds with DAX1 inh-2; HEK293T StAR-promoter luciferase reporter, SF-1/DAX-1 repression; inhibition, % at 6.8 µM; 87% of 2,400 active;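 active = inhibition above the average of every tested compound plus 3 SD, cut at about 3.8% in these data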;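 also: active compounds raise luminescence by relieving repression of the StAR reporter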
# SF1 mutant ctr: counter-screen for DAX1 inhibitors: nonselective inhibitors with SF-1 AF2 mutant | AID 652136 | shares compounds with DAX1 inh-2 | 78% of 2,400 active | inhibition, % at 6.8 µM | HEK293 StAR-luciferase, luminescence;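 active = inhibition above the mean of all tested compounds plus 3 SD, cut at about 3% in these data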
# LXR ag: counter-screen for hcDAF-12 agonists: agonists of human LXR-beta. shares compounds with hcDAF-12 act. HEK293 Gal4-LXR tk-luc reporter, luminescence, 24 h; normalized: DMSO 0%, positive control 100%. activation, % at 6.8 µM. 3,400 tested, under 10 active. AID 743027;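 active = mean percent activation of the reporter above a cutoff set as the average over tested compounds plus their standard deviation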
# hcDAF12 conf: confirmation of H. contortus DAF-12 agonists; 61% of 3,400 active; activation, % at 6.8 µM; shares compounds with hcDAF-12 act; HEK293 hcDAF-12 lit1-tk-luc reporter, luminescence; % of Δ7-dafachronic acid response;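 active = mean activation across triplicate tests above the threshold derived from the earlier primary screen, cut at about 5.5% in these data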
# hgDAF12 ag: hgDAF-12 agonism, confirmation assay; shares compounds with hgDAF12 agonist; HEK293 GAL4-hgDAF12 luciferase reporter, agonist mode; percent of butyrate response; activation, % at 6.8 µM; 80% of 3,300 active;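 active = mean activation over triplicate wells above the hit cutoff derived from the earlier primary screen, cut at about 11% in these data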
# LXRb DAF12 ctr: counter-screen for DAF-12 agonists: agonists of human LXR-beta | activation, % at 6.8 µM | 3,300 tested, under 10 active | shares compounds with hgDAF12 agonist | HEK293 Gal4-LXR luciferase reporter, 24 h;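 active = mean activation of the triplicate above a set limit carried over from the primary screen, none filed active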
# Numbers stand for hits; – = inactive; · = no result shown; + = active, no number.
SMILES,AHR activator,ssDAF12 agonist,DAX1 inh-1,hcDAF-12 act,hgDAF12 agonist,DAX1 inh-2,DAX1 conf,SF1 mutant ctr,hgDAF12 ag,LXRb DAF12 ctr,others
CC(=O)Nc1ccc(C)c([N+](=O)[O-])c1,–,–,–,–,–,–,·,·,·,·,
C=CCn1c(COc2ccccc2)nnc1SCC(=O)Nc1ccc(Oc2ccccc2)cc1,·,–,·,–,–,–,·,·,·,·,
Cc1cc2nc(N3C(=O)CNC3=S)sc2cc1C,–,1.0,–,–,17,6.7,14,7.0,13,–,
CCOc1ccc(N(CC(=O)Nc2c(C)n(C)n(-c3ccccc3)c2=O)S(=O)(=O)c2ccc(C)c(C)c2)cc1,·,–,·,–,–,–,·,·,·,·,
CCn1c(=O)c(-c2cc(=O)[nH][nH]2)c(O)c2ccccc21,–,–,–,–,–,–,·,·,·,·,
CC1CCC(NC(=O)COC(=O)c2n[nH]c(=O)c3ccccc23)CC1 (stereo not drawn),–,–,–,–,–,–,·,·,·,·,
CCN(CC)C(=O)CSc1nc(N)c(C(=O)Nc2ccc(OC)cc2)s1,–,–,–,–,–,–,·,·,·,·,
CC1CCC(NC(=O)c2cccn2C)CC1 (stereo not drawn),·,–,–,–,15,10.0,14,7.4,14,–,
COc1ccc(S(=O)(=O)CCc2nnc(NC(=O)c3ccc(F)cc3)s2)cc1,–,–,–,–,–,–,·,·,·,·,
Cc1ccc(NC(=O)OC[C@@H]2CSCCS(=O)(=O)N2)cc1,·,–,·,–,–,–,·,·,·,·,
COCCCN=Cc1c(C)[nH]n(-c2ccc(Br)c(C)c2)c1=O,–,–,–,7.6,18,7.0,16,5.2,–,–,LXR ag=–;hcDAF12 conf=11
CCc1ccc(NC(=O)c2onc(C)c2Cl)cc1,–,2.2,4.5,17,29,7.7,13,11,22,–,LXR ag=–;hcDAF12 conf=18
Cc1csc(NC(=O)c2cnccn2)n1,–,–,–,–,–,–,·,·,·,·,
COc1cc(NC(=O)c2ccccc2-c2ccccc2)cc(OC)c1OC,–,·,·,·,·,·,·,·,·,·,
COc1ccc(Cl)c(-c2cc(C(=O)Nc3ccccc3)[nH]n2)c1,·,–,·,6.5,18,7.0,6.7,5.2,19,–,
O=C(O)C(=O)/C(=C\c1ccc(Cl)cc1)c1ccc2ccccc2n1,65,2.5,–,14,14,7.8,9.1,4.6,–,–,LXR ag=–;hcDAF12 conf=11
NC(=O)c1ccsc1NC(=O)c1coc2ccccc2c1=O,–,–,–,–,14,4.7,12,3.7,19,–,
CC(=O)c1ccc(N=Nc2ccc(C)cc2)cc1,·,–,–,6.4,15,6.6,9.5,–,–,–,
COc1cc(C(=O)Nc2ccc(C)cn2)c([N+](=O)[O-])cc1OC,–,–,–,–,–,–,·,·,·,·,
CC(=O)Oc1cccc(C2C3=C(CC(C)(C)CC3=O)Nc3ccccc3N2C(C)=O)c1 (stereo not drawn),–,–,–,–,–,–,·,·,·,·,
O=C(c1cc(-c2ccc(F)cc2)nc2ccccc12)N1CCC1,–,–,–,–,–,–,·,·,·,·,
Cc1noc(C)c1NC(=O)N(C)C[C@@H]1OCc2cnnn2CCCC(=O)N([C@@H](C)CO)C[C@H]1C,·,–,–,–,–,–,·,·,·,·,

# High-throughput results as filed in PubChem BioAssay.
